Bioassay records deposited in PubChem by National Center for Advancing Translational Sciences (NCATS).
HCMV antiviral = blocks human cytomegalovirus replication; HFF cells, HCMV-luciferase reporter, 72 h; stronger effect = lower value; activity change, negative = inhibition, % at 57.5 µM; 410,000 compounds, 4.5% hits; in the data active = activity change below about -60%; inconclusive = no clear call, values can overlap the other calls; inactive = above about -39%
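Luciferase read-out from HCMV-luciferase-infected HFFs (MOI 1 PFU/cell) 72 h post infection at 37C; compounds added after 16 h cell attachment; activity normalized between buffer-only basal and Salinomycin (10uM) inhibitor controls.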
Sm TGR block = blocks Schistosoma mansoni thioredoxin glutathione reductase. Q962Y6. purified TGR, DTNB reduction, TNB absorbance 405 nm. Potency, µM (titrated, usually from 114 µM), inactives show top-dose activity change, negative = inhibition, most hits filed as inhibitors. 360,000 compounds, 3% hits; also: potency is read from the fitted curve at half-maximal effect; nearly all actives have a fitted effect of over 60% in size
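Kinetic colorimetric format: TGR-catalysed, NADPH-driven DTNB reduction monitored via TNB absorbance. Enzyme dispensed at 20 nM; compound exposure 15 min at room temperature before reaction start.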
FMDV antiviral = foot and mouth disease virus antiviral activity. AID 1159524. 410,000 compounds, 1.2% hits. FMDV antiviral cell-based qHTS. Potency, µM (doses to about 57.9 µM), without a hit: at the highest dose activity change, negative = inhibition, most hits filed as inhibitors; calls by dose curve; tested in HEK293T cells; also: read-out not given here; potency is read from the fitted curve at half-maximal effect; nearly all actives have a fitted effect of over 45% in size
HCV inhibitor = inhibitors of hepatitis C virus infection. Huh7.5.1 HCVcc-Cre infection, luciferase reporter, 44 h. Potency, µM (top dose mostly 41.8 µM), for inactives: at the top dose activity change, negative = inhibition, hits mostly inhibitors. 340,000 compounds, 3.4% hits. AID 651820; also: potency is read from the fitted curve at half-maximal effect
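After 44 h co-culture of compound, cells and HCVcc-Cre (~0.5 moi), substrate is added for 15 min at room temperature and luciferase measured over 15 sec. Cells were seeded at 1,000/well and pre-cultured 4 h.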
VACV mCherry inh = vaccinia inhibition (mCherry reporter) | 310,000 compounds, 0.63% hits | Vaccinia virus mCherry reporter infection, fluorescence | Potency, µM (titrated, usually from 36.5 µM), for inactives: at the highest dose activity change, negative = inhibition, hits mostly inhibitors; calls by dose curve; tested in A549 cells; also: potency is read from the fitted curve at half-maximal effect; nearly all actives have a fitted effect of over 35% in size
VACV Venus inh = inhibitors of vaccinia virus (Venus reporter) | Vaccinia virus Venus reporter expression, fluorescence | Potency, µM (series often up to 36.5 µM), for the others: at the top dose activity change, negative = inhibition, usual class: inhibitors | 330,000 compounds, 0.46% hits | AID 720580; calls by dose curve; tested in A549 cells; also: potency is read from the fitted curve at half-maximal effect; nearly all actives have a fitted effect of over 30% in size
* marks the source's active call; other numbers are inactive results; i = inactive; u = inconclusive; x = no result shown. Only some compounds are listed: those with a hit (about 9.3% of all), similar ones and a draw of the others. Unless noted, calls follow the shape of the dose curve; as a rule, active = well fitted curve in the direction sought with a large enough effect; inconclusive = small, poorly fitted or top-dose-only effect, or another doubt; inactive = no such curve, though single readings can be large; an effect the other way counts as inactive or inconclusive. % is scaled to controls: 0 for no effect and ±100 for the full control effect.

SMILES | HCMV antiviral | Sm TGR block | FMDV antiviral | HCV inhibitor | VACV mCherry inh | VACV Venus inh
O=C(NCc1ccc(F)cc1)c1ccc(CS(=O)(=O)c2ccc(Cl)cc2)o1 | 0 | -10% | u | x | i | -22%
O=C(c1cccc(S(=O)(=O)NCc2ccccc2)c1)N1CCCCC1 | -8 | 1% | 21% | 10% | -15% | -10%
Cc1ccc(Nc2nnc(-c3ccc(C)c(S(=O)(=O)N4CCOCC4)c3)c3ccccc23)c(C)c1 | -66* | 2% | -19% | x | -15% | -32%
CCOC(=O)CSc1cc(C)c(C#N)c2nc3ccccc3n12 | -15 | 2.5µM* | u | 22% | i | -2%
C[C@H]1CN([C@@H](C)CO)C(=O)Cc2cc(NC(=O)CCC(F)(F)F)ccc2O[C@H]1CN(C)S(C)(=O)=O | 15 | x | 1% | 7% | i | -3%
CCN1CCN(CCCNC(=O)c2cc3c(s2)-c2c(C)cccc2OC3)CC1 | -2 | -8% | 0% | x | u | u
O=C(Nc1ccc(OC(F)F)cc1)Nc1cccc(C(F)(F)F)c1 | -80* | 12% | 0% | u | -25% | u
COc1ccc(C2C(C#N)=C(N)OC3=C2C(=O)CC(C)(C)C3)c(OC)c1OC (configuration not stated) | 34 | -21% | -21% | 15% | -14% | -7%
CCCC(=O)Nc1nnc(S(=O)(=O)N2CCCCCC2)s1 | -27 | -17% | -8% | 14% | -10% | -11%
COc1cc(/C=C(\C#N)C(=O)N2CCOCC2)cc(Br)c1O | -10 | u | 0% | 11% | x | x
CCc1ccc(NC(=O)Cn2c(C(=O)OC)cc3oc(C)cc32)cc1 | 1 | u | 16% | x | -15% | -4%
Cc1ccc(-n2ncc3c(N4CCC5(CC4)OCCO5)ncnc32)c(C)c1 | 54 | -3% | 40µM* | u | -2% | -7%
CCSc1nnc(NC(=O)CSc2nnc(CNC(=O)c3ccc(OC)c(OC)c3)o2)s1 | -3 | -4% | 0% | -2% | i | -9%
O=C(N/N=C\c1cn(-c2ccccc2)nc1-c1ccccc1)c1ccc(Br)o1 | 75 | 14% | u | 4µM* | u | -29%
Fc1ccccc1N1CCN(c2ncnc3c2nc2n3CCCCC2)CC1 | 7 | 0% | u | x | -13% | -12%
c1ccc(OCc2noc(CN3CCC(C4CCCCC4)C3)n2)cc1 (configuration not stated) | -61* | -9% | -15% | -7% | x | x
Cc1cc(C)n(Cc2ccc(NC(=O)c3ccc(COc4ccccc4Br)cc3)cc2)n1 | -90* | -12% | 13µM* | 4µM* | x | x
Cc1ccc(S(=O)(=O)N2CN(Cc3ccco3)c3nc4ccccc4nc32)cc1 | u | 22µM* | 14% | u | x | 0%
CCC(=O)NC1=C(Cl)C(=O)C(NC(=O)CC)=C(Cl)C1=O | -94* | 0.22µM* | u | u | -9% | u
CC(CCN1CCC(CN2C(=S)NCC2Cc2ccccc2)CC1)c1ccccc1 (configuration not stated) | -8 | x | -25% | -8% | -8% | -8%
O=C(Cc1cccs1)Nc1cccc(-c2ccc3nncn3n2)c1 | 66 | 6% | 0% | 5% | -6% | -3%
COc1ccc(CNC(=O)COC(=O)c2cc(-c3ccco3)nc3ccccc23)cc1 | x | 11µM* | x | x | x | x
CCOc1ccc(S(=O)(=O)N2CCC(C(=O)N3CCN(c4ccccc4)CC3)CC2)cc1 | x | -26% | -17% | -2% | -10% | -18%
O=S(=O)(c1ccccc1)N1CCN=C1SCc1c(F)cccc1Cl | -80* | 8% | -20% | u | -10% | -14%
Cc1ccc(-n2c(O)c(/C=N/NC(=O)c3ccncc3)c(=O)[nH]c2=O)cc1 | -31 | u | 3% | 5% | x | x
SMILES | HCMV antiviral | Sm TGR block | FMDV antiviral | HCV inhibitor | VACV mCherry inh | VACV Venus inh
CCC(C(=O)NCCc1ccc(SC)cc1)n1nc(C)c2c(C)n(-c3ccc(C)cc3)nc2c1=O (configuration not stated) | -80* | -3% | u | x | -21% | u
CCOc1ccc(CCNC(=O)c2cn(C)c3ccc(S(=O)(=O)N4CCCCC4)cc3c2=O)cc1OCC | 7 | 5% | 3% | x | -19% | -9%
c1ccc2oc(-c3nn4c(Cn5cnc6ccccc65)nnc4s3)cc2c1 | 21 | x | -8% | 13% | x | x
Cc1ccc(OCCN(C)C(=O)CC2C(=O)NCCN2CC(C)(C)C)cc1 (configuration not stated) | -6 | u | 0% | -9% | -4% | -7%
O=C(Nc1cc(C(F)(F)F)ccc1N1CCOCC1)c1cnccn1 | -6 | -2% | -19% | -27% | x | x
Fc1ccc(-c2n[nH]c(=S)c3ccccc23)cc1 | 25 | 2% | -5% | 13% | x | x
Cc1ccc2nc(CSc3nnc(-c4ccco4)o3)cc(=O)n2c1 | -21 | 0% | -9% | 17% | x | x
CN(c1cccc(NC(=O)c2ccc(C(C)(C)C)cc2)c1)S(C)(=O)=O | -82* | 10% | u | u | i | -20%
COc1cccc(CNC(=O)COc2cc3c(c4oc(=O)cc(C)c24)CCC(C)(C)O3)c1 | u | 3% | u | 1.4µM* | -6% | -2%
O=C(NN=Cc1c(O)ccc2ccccc12)c1ccc2c(c1)OCO2 | -102* | x | 20% | 5µM* | x | x
Nc1nonc1-n1nnc(C(=O)N/N=C/c2c(Cl)cccc2Cl)c1CN1CCOCC1 | 37 | -6% | 9% | 2% | -4% | -5%
Cc1cc(Cc2ccc(N)c(C)c2)ccc1N | 40 | 1% | -3% | -8% | u | -5%
CCCCn1c(SCC(=O)Nc2cc(C)on2)nc2ccccc2c1=O | -21 | -2% | 37% | -14% | i | -10%
O=C(NCc1ccccc1)C(c1ccc(Cl)cc1)N(C(=O)c1csnn1)C1CC1 (configuration not stated) | -63* | 2% | 18% | 10% | -6% | -9%
CC1(C)Oc2ccc3ccc(=O)oc3c2/C(=C/Nc2ccccc2)C1=O | u | -6% | u | 10µM* | -1% | 7%
O=C1/C(=C\c2ccncc2)N2CCC1CC2 | -7 | -33% | -4% | -2% | x | x
Nc1ccc(C(=O)N2CCN(S(=O)(=O)c3ccc(Br)cc3)CC2)cc1[N+](=O)[O-] | -61* | -11% | -14% | -17% | -24% | -29%
CN1C(=O)c2ccccc2Sc2ccc(NC(=O)N3CCN(c4ccccc4)CC3)cc21 | -76* | -30% | u | x | u | u
CCn1c(C)nc2cc(NC(=O)Nc3cccc(C(C)=O)c3)ccc21 | -67* | -1% | 28% | -23% | x | x
Cc1nc(N2CCOCC2)[nH]c(=O)c1C | 5 | 0% | 2% | 8% | i | -6%
